Measured values taken from paper PMC8384837, “Expanding the binding specificity for RNA recognition by a PUF domain”.
Positions count from the first letter of the chain named.

Columns and labels:
Assay in all cases: yeast three-hybrid, YBZ-1, SC-Leu-His + 0.5 mM 3-AT, 4 days
Settings in all cases: tags: N-Gal4 AD-HA kept; label: inside an RPR1-promoter hybrid RNA with tandem MS2 sites; ssRNA
PUM1 PUF domain R6-IYV = target: T1, PUM1 PUF domain R6-IYV (Homo sapiens, UniProt Q14671 828-1176, N1043I;Q1047V)
T1 sequence: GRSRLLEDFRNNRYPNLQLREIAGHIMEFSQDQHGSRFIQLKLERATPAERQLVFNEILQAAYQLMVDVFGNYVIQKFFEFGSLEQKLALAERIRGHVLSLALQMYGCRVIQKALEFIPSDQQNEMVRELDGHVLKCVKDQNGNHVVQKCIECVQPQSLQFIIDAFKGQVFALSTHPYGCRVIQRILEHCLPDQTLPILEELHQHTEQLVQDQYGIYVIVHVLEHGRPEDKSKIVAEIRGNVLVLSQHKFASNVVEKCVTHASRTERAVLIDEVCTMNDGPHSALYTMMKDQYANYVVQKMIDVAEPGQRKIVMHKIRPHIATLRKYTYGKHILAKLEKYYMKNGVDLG
In short: (§1)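 Matching RNA elements and Pumilio-1 PUF domain libraries, randomized at the three base-contacting residues of every repeat, were co-expressed from a centromeric plasmid in strain YBZ-1 (LexA–MS2 coat fusion, HIS3 reporter). The repeat regions were PCR-amplified and Illumina-sequenced from cells grown four days on SC-Leu (input) or SC-Leu-His + 0.5 mM 3-AT (selection). The interaction score is the log change in variant frequency from input to selection. It is computed in log2, with a pseudocount of 1 for absent variants.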

PUM1 PUF domain R6-CFC = target: T2, PUM1 PUF domain R6-CFC (Homo sapiens, UniProt Q14671 828-1176, N1043C;Y1044F;Q1047C)
T2 sequence: T1 sequence with I216C, Y217F, V220C
In short: as §1

PUM1 PUF domain R5-KHG = PUM1 PUF domain R5-KHG (Homo sapiens, UniProt Q14671 828-1176, C1007K;R1008H;Q1011G)
In short: as §1

PUM1 PUF domain R3-VRW = PUM1 PUF domain R3-VRW (Homo sapiens, UniProt Q14671 828-1176, C935V;Q939W)
In short: as §1

PUM1 PUF domain R8-KNR = PUM1 PUF domain R8-KNR (Homo sapiens, UniProt Q14671 828-1176, N1122K;Y1123N;Q1126R)
In short: as §1

PUM1 PUF domain R6-FYI = target: T3, PUM1 PUF domain R6-FYI (Homo sapiens, UniProt Q14671 828-1176, N1043F;Q1047I)
T3 sequence: T1 sequence with I216F, V220I
In short: as §1

PUM1 PUF domain R4-DHE = PUM1 PUF domain R4-DHE (Homo sapiens, UniProt Q14671 828-1176, N971D;Q975E)
In short: as §1

PUM1 PUF domain R4-SWG = PUM1 PUF domain R4-SWG (Homo sapiens, UniProt Q14671 828-1176, N971S;H972W;Q975G)
In short: as §1

PUM1 PUF domain R7-RCQ = PUM1 PUF domain R7-RCQ (Homo sapiens, UniProt Q14671 828-1176, S1079R;N1080C;E1083Q)
In short: as §1

PUM1 PUF domain R5-QKC = PUM1 PUF domain R5-QKC (Homo sapiens, UniProt Q14671 828-1176, C1007Q;R1008K;Q1011C)
In short: as §1

PUM1 PUF domain R2-EWT = PUM1 PUF domain R2-EWT (Homo sapiens, UniProt Q14671 828-1176, N899E;Y900W;Q903T)
In short: as §1

PUM1 PUF domain R1-VFR = PUM1 PUF domain R1-VFR (Homo sapiens, UniProt Q14671 828-1176, S863V;R864F;Q867R)
In short: as §1

PUM1 PUF domain R1-GAS = PUM1 PUF domain R1-GAS (Homo sapiens, UniProt Q14671 828-1176, S863G;R864A;Q867S)
In short: as §1

PUM1 PUF domain R1-RFI = PUM1 PUF domain R1-RFI (Homo sapiens, UniProt Q14671 828-1176, S863R;R864F;Q867I)
In short: as §1

PUM1 PUF domain R1-KIE = PUM1 PUF domain R1-KIE (Homo sapiens, UniProt Q14671 828-1176, S863K;R864I;Q867E)
In short: as §1

PUM1 PUF domain R7-RKR = PUM1 PUF domain R7-RKR (Homo sapiens, UniProt Q14671 828-1176, S1079R;N1080K;E1083R)
In short: as §1

PUM1 PUF domain R3-RMK = PUM1 PUF domain R3-RMK (Homo sapiens, UniProt Q14671 828-1176, C935R;R936M;Q939K)
In short: as §1

GGCUAGAACUAGUGGAUCCCCCGGCGCCCGGCGGCUCGAGCCCGGGUAAGUGUAAAUAGUCUGCAUGCCGCCGGGCGCCAUGCCUGCAGGUCGACUCUAGAAAACAUG
binding signal (PUM1 PUF domain R6-IYV): 2.91 log2 enrichment (interaction score)
binding signal (PUM1 PUF domain R6-CFC): 1.34 log2 enrichment (interaction score)
binding signal (PUM1 PUF domain R5-KHG): 3.79 log2 enrichment (interaction score)
binding signal (PUM1 PUF domain R3-VRW): 3.7 log2 enrichment (interaction score)
binding signal (PUM1 PUF domain R8-KNR): 1.82 log2 enrichment (interaction score)
binding signal (PUM1 PUF domain R6-FYI): 2.78 log2 enrichment (interaction score)

GGCUAGAACUAGUGGAUCCCCCGGCGCCCGGCGGCUCGAGCCCGGGUAAGUGAAAAUAGUCUGCAUGCCGCCGGGCGCCAUGCCUGCAGGUCGACUCUAGAAAACAUG
binding signal (PUM1 PUF domain R6-CFC): 4.06 log2 enrichment (interaction score)

GGCUAGAACUAGUGGAUCCCCCGGCGCCCGGCGGCUCGAGCCCGGGUAAGUGUACAUAGUCUGCAUGCCGCCGGGCGCCAUGCCUGCAGGUCGACUCUAGAAAACAUG
binding signal (PUM1 PUF domain R4-DHE): 2.01 log2 enrichment (interaction score)

GGCUAGAACUAGUGGAUCCCCCGGCGCCCGGCGGCUCGAGCCCGGGUAAGUGUAUAUAGUCUGCAUGCCGCCGGGCGCCAUGCCUGCAGGUCGACUCUAGAAAACAUG
binding signal (PUM1 PUF domain R4-DHE): 4.57 log2 enrichment (interaction score)
binding signal (PUM1 PUF domain R4-SWG): 2.5 log2 enrichment (interaction score)

GGCUAGAACUAGUGGAUCCCCCGGCGCCCGGCGGCUCGAGCCCGGGUAAGUCUAAAUAGUCUGCAUGCCGCCGGGCGCCAUGCCUGCAGGUCGACUCUAGAAAACAUG
binding signal (PUM1 PUF domain R7-RCQ): 2.3 log2 enrichment (interaction score)

GGCUAGAACUAGUGGAUCCCCCGGCGCCCGGCGGCUCGAGCCCGGGUAAGUGUUAAUAGUCUGCAUGCCGCCGGGCGCCAUGCCUGCAGGUCGACUCUAGAAAACAUG
binding signal (PUM1 PUF domain R5-QKC): 3.74 log2 enrichment (interaction score)

GGCUAGAACUAGUGGAUCCCCCGGCGCCCGGCGGCUCGAGCCCGGGUAAGUGUAAAAAGUCUGCAUGCCGCCGGGCGCCAUGCCUGCAGGUCGACUCUAGAAAACAUG
binding signal (PUM1 PUF domain R2-EWT): 2.39 log2 enrichment (interaction score)

GGCUAGAACUAGUGGAUCCCCCGGCGCCCGGCGGCUCGAGCCCGGGUAAGUGUAAAUCGUCUGCAUGCCGCCGGGCGCCAUGCCUGCAGGUCGACUCUAGAAAACAUG
binding signal (PUM1 PUF domain R1-VFR): 3.96 log2 enrichment (interaction score)
binding signal (PUM1 PUF domain R1-GAS): 2.52 log2 enrichment (interaction score)

GGCUAGAACUAGUGGAUCCCCCGGCGCCCGGCGGCUCGAGCCCGGGUAAGUGUAAAUUGUCUGCAUGCCGCCGGGCGCCAUGCCUGCAGGUCGACUCUAGAAAACAUG
binding signal (PUM1 PUF domain R1-VFR): 1.47 log2 enrichment (interaction score)
binding signal (PUM1 PUF domain R1-RFI): 2.47 log2 enrichment (interaction score)
binding signal (PUM1 PUF domain R1-KIE): 3.28 log2 enrichment (interaction score)

GGCUAGAACUAGUGGAUCCCCCGGCGCCCGGCGGCUCGAGCCCGGGUAAGUUUAAAUAGUCUGCAUGCCGCCGGGCGCCAUGCCUGCAGGUCGACUCUAGAAAACAUG
binding signal (PUM1 PUF domain R7-RKR): 2.99 log2 enrichment (interaction score)

GGCUAGAACUAGUGGAUCCCCCGGCGCCCGGCGGCUCGAGCCCGGGUAAGCGUAAAUAGUCUGCAUGCCGCCGGGCGCCAUGCCUGCAGGUCGACUCUAGAAAACAUG
binding signal (PUM1 PUF domain R8-KNR): 2.46 log2 enrichment (interaction score)

GGCUAGAACUAGUGGAUCCCCCGGCGCCCGGCGGCUCGAGCCCGGGUAAGUGUAAUUAGUCUGCAUGCCGCCGGGCGCCAUGCCUGCAGGUCGACUCUAGAAAACAUG
binding signal (PUM1 PUF domain R3-RMK): 4.31 log2 enrichment (interaction score)
